# Experimental data: PubChem BioAssay
# A number with no mark means an inactive call.
# Tested on: not listed separately
# Assay: viability profiling in MM1S myeloma cells – cell-based, resazurin fluorescence, basal, 24 h, PK04 Diversity Set, profiling panel (AID 1174);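 further: MM1S multiple myeloma cell line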
# Details: higher = more signal, called active from +8 up or from −8 down
# Further: test concentration not given here.
row,Structure (SMILES),z-score
1,C=CCOC(=O)[C@@H]1[C@H]2C(=O)O[C@H](c3ccccc3)[C@H](c3ccccc3)N2[C@H](c2ccc(OCCOC(=O)[C@@H]3C[C@@H]4C(=O)N[C@@H](Cc5ccccc5)C(=O)N4[C@@H]3c3ccc(O)cc3)cc2)[C@@]12C(=O)Nc1ccc(I)cc12,0.372
2,C=CCNC(=O)[C@@H]1[C@H]2C(=O)O[C@H](c3ccccc3)[C@H](c3ccccc3)N2[C@H](c2ccc(OCCO)cc2)[C@@]12C(=O)Nc1ccc(C#Cc3ccc(OC)cc3)cc12,-0.718
3,CCOC(=O)C[C@H]1[C@H](OC(=O)Cc2ccc3c(c2)OCO3)[C@@H](NC(=O)c2ccc(-c3ccccc3)cc2)c2cc(OCCCO)ccc2N1C(=O)c1ccc2ccccc2n1,0.878
4,Cc1ccc(S[C@]2(C(=O)NCC(F)(F)F)CC(=O)N(C(C)C)[C@@H]2c2ccc(CO)cc2I)cc1,-0.881
5,C=CCC(OC(C)=O)[C@@H]1[C@@H](N(Cc2ccc(-c3cccc(C(F)(F)F)c3)o2)C(=O)Cc2ccc(F)cc2)c2cc(OCCCO)ccc2N1C(=O)Cc1ccc(OC)cc1 (some centres undefined),1.51
6,COCCCN1C(=O)[C@@]2(Cc3ccccc31)c1ccccc1C(=O)N(Cc1ccccc1C(F)(F)F)[C@H]2c1ccc(CO)cc1,-0.0554
7,CCOC1=C2C(CN(S(=O)(=O)c3ccc(C)cc3)C2c2ccc(C)cc2)C2C(=O)N(c3ccccc3)C(=O)C2C1 (centres undefined),-0.193
8,CC(C)(C)OC(=O)CC[C@@]1(C(=O)NCC(O)CO)N=C(c2ccc(OCCCO)cc2)O[C@@H]1c1ccccc1N=[N+]=[N-] (some centres undefined),-1.26
9,[N-]=[N+]=NCc1ccccc1C[C@]1(C(=O)N2CCOCC2)N=C(c2ccc(OCCCO)cc2)O[C@H]1c1ccccc1N=[N+]=[N-],-1.21

# Target: Dihydroorotate dehydrogenase (quinone), mitochondrial (Plasmodium falciparum (isolate 3D7)) (UniProt Q08210)
# Assay: inhibition of P. falciparum DHODH – biochemical, C-terminal His tag, absorbance 600 nm, primary screen (AID 1175);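 further: recombinant parasite enzyme with a five histidine tag at its C terminus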
# Details: PfDHODH enzyme, DCIP absorbance 600 nm; higher = more signal, called active from +8 up or from −8 down
# Chain of Dihydroorotate dehydrogenase (quinone), mitochondrial (Plasmodium falciparum (isolate 3D7)) (Q08210 whole entry, looked up): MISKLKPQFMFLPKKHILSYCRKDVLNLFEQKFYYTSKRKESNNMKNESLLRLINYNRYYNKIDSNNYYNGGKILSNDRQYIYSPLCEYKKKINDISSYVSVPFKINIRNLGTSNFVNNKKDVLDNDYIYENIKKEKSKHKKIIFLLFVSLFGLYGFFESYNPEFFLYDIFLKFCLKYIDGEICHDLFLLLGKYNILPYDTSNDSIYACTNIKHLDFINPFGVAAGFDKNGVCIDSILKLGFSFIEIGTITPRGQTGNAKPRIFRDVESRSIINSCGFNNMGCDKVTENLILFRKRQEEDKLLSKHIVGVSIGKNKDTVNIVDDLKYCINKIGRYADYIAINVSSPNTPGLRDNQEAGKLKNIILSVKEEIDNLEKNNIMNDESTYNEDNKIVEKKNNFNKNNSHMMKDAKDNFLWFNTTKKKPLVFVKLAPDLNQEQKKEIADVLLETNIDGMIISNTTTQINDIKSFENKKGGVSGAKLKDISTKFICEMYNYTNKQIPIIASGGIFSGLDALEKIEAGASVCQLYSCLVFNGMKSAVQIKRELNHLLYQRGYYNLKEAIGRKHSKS
row,Structure (SMILES),composite z-score
1,O=C1OCC=C[C@H]2OC34C=CCN(CCN5CCOCC5)C(=O)[C@H]3N(CCCO)C(=O)[C@@H]4[C@@H]12 (some centres undefined),-0.283
2,[N-]=[N+]=Nc1ccccc1C[C@@]1(C(=O)NCCN2CCOCC2)N=C(c2ccc(OCCCO)cc2)O[C@@H]1c1ccccc1,0.842
3,COc1ccc(C(=O)Nc2ccc(CN3C(=O)[C@@]4(O[C@@H](CCO)[C@H]([Si](C)(C)c5ccc(OC)cc5)[C@H]4C)c4ccccc43)cc2)cc1,-0.851
4,CC(C)(C)OC(=O)CC[C@@]1(C(N)=O)N=C(c2ccc(OCCCO)cc2)O[C@@H]1c1ccccc1,0.0187
5,COc1ccc(C(=O)Nc2ccc(CN3C(=O)[C@@]4(O[C@@H](CC(=O)N5CCC[C@H]5CO)[C@H]([Si](C)(C)c5ccc(OC)cc5)[C@H]4C)c4ccccc43)cc2)cc1,-6.57
6,CN1C(=O)C2C=CC(C(O)C3CCCCC3)N(Nc3ccc([N+](=O)[O-])cc3[N+](=O)[O-])C2C1=O (centres undefined),-0.877
7,CN1C(=O)C2C=CC(C(O)Cc3ccccc3)N(Nc3ccccc3)C2C1=O (centres undefined),0.295
8,COc1ccc(CCNC(=O)[C@@]2(Sc3ccc(C)cc3)CC(=O)N(C3CCCCC3)[C@@H]2c2ccc(CO)cc2I)cc1,0.43
9,O=C1OCCC/C=C\[C@H]2OC34C=CCN(CCN5CCOCC5)C(=O)[C@H]3N(CCCO)C(=O)[C@@H]4C12 (some centres undefined),-0.053
10,C=CCC(OC(C)=O)[C@@H]1[C@@H](N(Cc2ccc(-c3ccccc3)cc2)C(=O)Cc2ccc(F)cc2)c2cc(OCCCO)ccc2N1C(=O)c1ccc(-c2ccccc2)cc1 (some centres undefined),-1.46
11,O=C(c1ccccc1)N1Cc2ccccc2[C@@H]2OC(c3ccc(OCCCO)cc3)=N[C@]2(Cc2ccccc2)C1=O,0.369
12,COC(=O)C(CC#Cc1ccc2c(c1)[C@]1(C(=O)N2)[C@H](C(=O)O)[C@H]2C(=O)O[C@H](c3ccccc3)[C@H](c3ccccc3)N2[C@@H]1c1ccc(O)cc1)C(=O)OC,-5.46
13,O=C1NCC(=O)N2[C@@H]1C[C@@H](C(=O)O)[C@H]2c1cccc(OCCO)c1,0.97
14,C=CCNC(=O)[C@@H]1[C@H]2C(=O)O[C@H](c3ccccc3)[C@H](c3ccccc3)N2[C@H](c2ccc(OCCO)cc2)[C@@]12C(=O)Nc1ccc(C#CCCO)cc12,-1.24
15,C=C(/C(=C/C[C@@H](OC(C)=O)c1ccc(OCCO)cc1)c1cnc2ccccc2c1)C(C)C,-7.29
